# Measurements from PubChem BioAssay AID1259343 (VanderVen Lab, College of Veterinary Medicine, Cornell …, 2017).
# Screen size: about 6,200 compounds; about 2,900 (47%) were called active. No stated cut-off is given here; in the data, active means inhibition above about 50%; inactive means the rest. The set was probably picked from earlier hits. The list shows a part of the results.
# Test: Mycobacterium tuberculosis growth inhibition, primary screen (AID 1259343)
# Conditions: inhibition: at 10 µM, active compounds read high; outcome: 10 uM
row,SMILES,inhibition
1,O=C(CCl)Nc1ccc(N2CCCCCC2)cc1,21.1% (inactive)
2,OCC1(Cc2ccccc2Cl)CCN(CC#Cc2ccccc2)CC1,83.9% (active)
3,O=C(COc1cccc2cccnc12)NCC1CCCCC1,89.7% (active)
4,Cc1ccc(C(=O)Cn2nnc(-c3ccccc3C)n2)c(C)c1,90.1% (active)
5,CCC(C)(C)c1ccc(Oc2ccc(N)cc2)cc1,21.9% (inactive)
6,c1cnc(Sc2ccc3ccccc3c2)nc1,32.8% (inactive)
7,COc1ccc2cc(CN(C)c3ccc(C#N)cn3)ccc2c1,19.4% (inactive)
8,Cc1oc(-c2cc3c(cc2Cl)OCO3)nc1CN(C)Cc1ccc(C(F)(F)F)cc1,46.8% (inactive)
9,Cc1c(CN2CCCC(CNC(=O)c3cccs3)C2)[nH]c2ccc(Cl)cc12 (stereo unspecified),78.8% (active)
10,CCOC(=O)c1ccc(N=Cc2c(O)c([N+](=O)[O-])cc3oc4c(c23)CCCC4)cc1,97.7% (active)
11,Cc1ccc(C)c(COc2cccn3c(CCNC(=O)COCc4ccccc4)cnc23)c1,33.6% (inactive)
12,CC(C)(C)c1ccc(CC2CCN(C(=O)CCCl)CC2)cc1,82% (active)
13,O=C(Nc1n[nH]c(=S)s1)c1cccs1,103% (active)
14,O=C(O)c1ccc2c(c1)C1C=CCC1C(c1ccc(Br)cc1)N2 (stereo unspecified),66.8% (active)
15,Cc1cc(C(=O)NCCc2ccc(Cl)cc2)c(C)o1,88.2% (active)
16,N#Cc1ccc(NC(=O)Cc2cccc(C(F)(F)F)c2)cc1Cl,8.71% (inactive)
17,Cc1ccc(Sc2ccc(C(=O)NC3CC3)cn2)cc1,11.2% (inactive)
18,CCCn1cc(NC(=O)c2cc(-c3ccccc3)on2)cn1,85.3% (active)
19,CC1CCc2ccc(F)cc2N1S(=O)(=O)c1ccc(Cl)s1 (stereo unspecified),30.3% (inactive)

row,SMILES,inhibition
1,O=c1ccn(CCOc2cc(Cl)cc(Cl)c2)c(Cl)c1,53.2% (active)
2,Brc1ccc(-c2ccc(Br)cc2)cc1,38.3% (inactive)
3,CCN(CC)S(=O)(=O)c1cccc(S(=O)(=O)c2ccc(Cl)c(Cl)c2)c1,1.03% (inactive)
4,O=C(Nc1ccc2c(c1)CN(Cc1ccc(-n3cccn3)cc1)CC2)c1ccccn1,inactive
5,CC(C)(C)CC(C)(C)NC(=O)c1ccc(C#N)cc1,-11.6% (inactive)
6,CCC(=O)Nc1sc2c(c1-c1nc3ccccc3s1)CCN(CC)C2,60.8% (active)
7,Clc1cccc(C2C=C(c3ccc(-c4ccccc4)cc3)Nc3nnnn32)c1Cl (stereo unspecified),93.5% (active)
8,Cc1ccc(-c2cc(C(=O)N3CCCC3C3CCCC3)n[nH]2)s1 (stereo unspecified),31.1% (inactive)
9,C#CCCCCCCCCCCCC(O)CC(O)COC(C)=O (stereo unspecified),93.3% (active)
10,Cc1ccc(Cn2c(C)c(C(=O)Nc3ccc(C)cc3)sc2=O)cc1,-16.4% (inactive)
11,CCCc1cc(NC)n2ncc(-c3ccccc3)c2n1,-27.3% (inactive)
12,N#Cc1c(F)cccc1NCc1csc(C2CC2)n1,57.3% (active)
13,CCc1ccc(-c2noc(CSc3nnc(N)s3)n2)cc1,12.6% (inactive)
14,CCc1ccc(OCCn2c(CO)nc3ccccc32)cc1,34.1% (inactive)
15,CNc1ccc(-c2ccc(CC#N)cc2)cn1,38.5% (inactive)
16,CC1CC(C)(C)CC2(C1)NC(=O)N(c1ccccc1)N2 (stereo unspecified),86.8% (active)
17,O=[N+]([O-])c1ccc2nc(C(F)(F)F)[nH]c2c1,102% (active)
18,CC1CCC(N(C(=O)Nc2nccs2)C2CC2)CC1 (stereo unspecified),53.1% (active)
19,CC(C)(C)c1ccc2c(c1)OCC(C(=O)Nc1nc(-c3ccncc3)cs1)O2 (stereo unspecified),84.6% (active)

row,SMILES,inhibition
1,OCC1(CCc2ccccc2)CCCN(Cc2cc3ccccc3o2)C1 (stereo unspecified),23.5% (inactive)
2,Cn1ncc(NCc2ccc(-c3ccc4c(c3)CCO4)cc2)c(Cl)c1=O,68.8% (active)
3,COc1ccc(OCCCOc2cccc(Cl)c2Cl)cc1,18.8% (inactive)
4,Cc1cc(Cl)ccc1NS(=O)(=O)c1ccc(F)c(F)c1F,23.8% (inactive)
5,Cc1cccc(C(=O)Nc2cc(-c3cccs3)nn2-c2nc(C)cc(=O)[nH]2)c1,0.07% (inactive)
6,CC1(C)C2CCC1(C)C(NC(=O)Nc1nnc(C3CC3)s1)C2 (stereo unspecified),41% (inactive)
7,O=C(c1cccs1)c1coc2ccc(Cl)cc2c1=O,43.6% (inactive)
8,COC(=O)c1ccc(F)c(NS(=O)(=O)c2ccc(Cl)c(C(F)(F)F)c2)c1,41.9% (inactive)
9,COc1ccc(-c2noc(Cc3ccc(F)c(Br)c3)n2)cn1,58.1% (active)
10,Nc1nn(C(=O)CC2CCCO2)cc1-c1cccc(Cl)c1 (stereo unspecified),83.6% (active)
11,COc1cccc(Nc2nc(C(N)C3CCCCC3)cs2)n1 (stereo unspecified),86.2% (active)
12,CSc1c(C#N)c(=O)[nH]c2sc(C#N)c(N)c12,29.1% (inactive)
13,CCN=c1scc(-c2ccc(Br)s2)n1N=CC1CCCCC1,36% (inactive)
14,FC(F)(F)c1cccc(N2CCC(N=Cc3ccccn3)=N2)c1,93.2% (active)
15,O=C(c1cc(F)cc(F)c1)N1CCOC(COc2cccc(C(F)(F)F)c2)C1 (stereo unspecified),84.5% (active)
16,COc1ccc(-n2nnc3c(SCc4cccc(Cl)c4)ncnc32)cc1,-33.7% (inactive)
17,Fc1ccccc1NC(=S)NCC1COc2ccccc2O1 (stereo unspecified),11.1% (inactive)
18,CN(Cc1cccnc1)c1ccc2c(-c3ccccc3F)noc2n1,90.6% (active)
